Test results: PubChem BioAssay (Tox21)
Results filed as inconclusive are left out. Calls of active or inactive are those of the source. Unless noted, calls follow the shape of the dose curve; as a rule, active = well fitted curve in the direction sought with a large enough effect in the repeat runs; inconclusive = weak or mixed curves; inactive = no such curve, though single readings can be large; an effect the other way counts as inactive or inconclusive.

How the values were obtained:
[1] = qHTS assay to identify small molecule antagonists of the glucocorticoid receptor (GR) signaling pathway - cell viability counter screen (AID 720693); also: nearly all actives have a fitted effect of over 55% in size
[2] = qHTS assay for identifying genotoxic compounds that show differential cytotoxicity against isogenic chicken DT40 cell lines with known DNA damage response pathways - wild type cell line (AID 743012); also: nearly all actives have a fitted effect of over 60% in size; also: potency is read from the fitted curve at half-maximal effect
In short: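 Quantitative HTS on parental DT40 cells: 40 h compound treatment at 37 C/5% CO2, with viability then determined by CellTiter-Glo luminescence. Values serve as the DNA repair-proficient reference for differential cytotoxicity.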

[3] = qHTS assay for identifying genotoxic compounds that show differential cytotoxicity against isogenic chicken DT40 cell lines with known DNA damage response pathways - Rad54/Ku70 mutant cell line (AID 743015); also: nearly all actives have a fitted effect of over 60% in size; also: potency is read from the fitted curve at half-maximal effect
[4] = qHTS assay to identify small molecule antagonists of the androgen receptor (AR) signaling pathway - cell viability counter screen (AID 743033; also: nearly all actives have a fitted effect of over 45% in size)
[5] = qHTS assay to identify small molecule antagonists of the androgen receptor (AR) signaling pathway using the MDA cell line - cell viability counter screen (AID 743041; also: nearly all actives have a fitted effect of over 45% in size)
In short: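 Viability counter screen run alongside the AR antagonist reporter: cells seeded 5 h before compound, R1881 added, 16 h incubation at 37C without CO2, fluorescent CellTiter-Fluor signal quantified.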

[6] = qHTS assay to identify small molecule antagonists of the thyroid receptor (TR) signaling pathway - cell viability counter screen (AID 743064); also: nearly all actives have a fitted effect of over 50% in size
In short: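 GH3.TRE-Luc rat pituitary cells dosed after 4 hr plating, co-stimulated with T3 at 1 nM final, incubated 23.5 h at 37 C. Viability measured in the same wells by CellTiter-Fluor fluorescence after 30 min further at 37 C.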

[7] = qHTS assay to identify small molecule antagonists of the thyroid receptor (TR) signaling pathway (AID 743065); also: nearly all actives have a fitted effect of over 55% in size
In short: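 GH3.TRE-Luc rat pituitary cells carrying two TR response elements driving luciferase were plated for 4 h, given compound plus 1 nM T3 (final), and incubated 23.5 h at 37 C. ONE-Glo luminescence measured reporter inhibition; CellTiter-Fluor fluorescence tracked cytotoxicity.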

[8] = system: thyroid hormone receptor (rat, GH3 cells); test: qHTS assay to identify small molecule agonists of the thyroid receptor (TR) signaling pathway (AID 743066; calls by dose curve)
[9] = target: Estrogen receptor (Homo sapiens) (UniProt P03372); test: qHTS assay to identify small molecule antagonists of the estrogen receptor alpha (ER-alpha) signaling pathway (AID 743069; active = well fitted curve in the direction sought with a large enough effect in the signal ratio in the repeat runs, not every such curve was filed as active; the % refers to the signal ratio)
Sequence of Estrogen receptor (Homo sapiens) (P03372 whole entry, looked up): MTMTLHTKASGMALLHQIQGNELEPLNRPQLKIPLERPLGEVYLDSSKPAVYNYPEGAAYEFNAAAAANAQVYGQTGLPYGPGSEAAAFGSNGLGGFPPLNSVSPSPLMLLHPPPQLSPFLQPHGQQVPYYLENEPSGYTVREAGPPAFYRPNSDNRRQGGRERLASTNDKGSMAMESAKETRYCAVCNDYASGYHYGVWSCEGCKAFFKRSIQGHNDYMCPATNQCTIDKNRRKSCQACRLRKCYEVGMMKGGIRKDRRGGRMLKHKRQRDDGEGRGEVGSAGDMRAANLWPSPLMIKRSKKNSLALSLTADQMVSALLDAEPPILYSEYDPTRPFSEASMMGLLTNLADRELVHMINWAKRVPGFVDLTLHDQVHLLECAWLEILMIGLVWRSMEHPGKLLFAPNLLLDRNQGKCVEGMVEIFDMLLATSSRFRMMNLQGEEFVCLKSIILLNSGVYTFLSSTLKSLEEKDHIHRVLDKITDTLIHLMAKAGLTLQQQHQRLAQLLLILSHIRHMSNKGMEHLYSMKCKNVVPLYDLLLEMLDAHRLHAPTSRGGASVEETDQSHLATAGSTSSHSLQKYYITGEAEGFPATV
In short: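 Estradiol-stimulated ER-alpha-UAS-bla HEK293 cells, 18 hr compound exposure at 37C. LiveBLAzer B/G substrate, 2 hr RT, fluorescence read.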

[10] = qHTS assay to identify small molecule antagonists of the estrogen receptor alpha (ER-alpha) signaling pathway - cell viability counter screen (AID 743074; calls by dose curve;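 also: HEK293 cells carrying ER-alpha-UAS-bla reporter stimulated with 17beta-estradiol; nearly all actives have a fitted effect of over 45% in size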)
[11] = target: Estrogen receptor (Homo sapiens) (UniProt P03372); test: qHTS assay to identify small molecule agonists of the estrogen receptor alpha (ER-alpha) signaling pathway (AID 743075; calls by dose curve;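 also: HEK293 GripTite cells with ER-alpha and UAS-driven beta-lactamase reporter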)
[12] = target: Estrogen receptor (Homo sapiens) (UniProt P03372); test: qHTS assay to identify small molecule agonists of the estrogen receptor alpha (ER-alpha) signaling pathway using the BG1 cell line (AID 743079); settings: BG1Luc4E2 cells, ERE-luciferase agonist, 22 h; also: nearly all actives have a fitted effect of over 20% in size
[13] = qHTS assay to identify small molecule antagonists of the estrogen receptor alpha (ER-alpha) signaling pathway using the BG1 cell line (AID 743080; calls by dose curve;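 also: BG1 cells stimulated with 17beta-estradiol alongside compound; nearly all actives have a fitted effect of over 25% in size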)
In short: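 After 5 days in phenol-red-free 10% charcoal-stripped FBS medium, BG1-Luc-4E2 cells were seeded, left 24 h at 37 C, co-treated with compounds and 17beta-estradiol for 21.5 h, then assayed for viability and luciferase.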

[14] = qHTS assay to identify small molecule antagonists of the estrogen receptor alpha (ER-alpha) signaling pathway using the BG1 cell line - cell viability counter screen (AID 743081);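 also: compound given together with 17beta-estradiol as the ER stimulus; nearly all actives have a fitted effect of over 45% in size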
Aromatase (Homo sapiens) = Aromatase (Homo sapiens) (UniProt P11511); test: qHTS assay to identify aromatase inhibitors (AID 743083); also: nearly all actives have a fitted effect of over 55% in size; also: potency is read from the fitted curve at half-maximal effect
Sequence of Aromatase (Homo sapiens) (P11511 whole entry, looked up): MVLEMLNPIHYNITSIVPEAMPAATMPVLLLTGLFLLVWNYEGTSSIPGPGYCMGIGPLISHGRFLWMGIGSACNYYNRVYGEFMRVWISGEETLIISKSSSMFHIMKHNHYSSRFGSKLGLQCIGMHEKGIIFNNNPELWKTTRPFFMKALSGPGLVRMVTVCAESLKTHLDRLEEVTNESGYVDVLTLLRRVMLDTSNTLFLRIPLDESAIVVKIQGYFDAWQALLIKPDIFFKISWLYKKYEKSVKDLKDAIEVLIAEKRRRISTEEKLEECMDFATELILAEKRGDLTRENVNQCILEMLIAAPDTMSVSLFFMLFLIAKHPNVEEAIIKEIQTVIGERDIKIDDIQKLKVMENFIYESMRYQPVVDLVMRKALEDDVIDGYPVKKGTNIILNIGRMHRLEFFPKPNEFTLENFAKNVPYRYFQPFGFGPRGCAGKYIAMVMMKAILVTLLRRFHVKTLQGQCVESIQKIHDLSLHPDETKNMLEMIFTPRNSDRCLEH

[15] = qHTS assay for identifying genotoxic compounds that show differential cytotoxicity against isogenic chicken DT40 cell lines with known DNA damage response pathways - Rev3 mutant cell line (AID 743014); also: nearly all actives have a fitted effect of over 55% in size; also: potency is read from the fitted curve at half-maximal effect
[16] = target: Androgen receptor (Homo sapiens) (UniProt P10275); test: qHTS assay to identify small molecule agonists of the androgen receptor (AR) signaling pathway (AID 743036; active = well fitted activation curve with a large enough effect in the signal ratio in the repeat runs, with a control signal flat, not every such curve was filed as active; the % refers to the signal ratio)
Sequence of Androgen receptor (Homo sapiens) (P10275 whole entry, looked up): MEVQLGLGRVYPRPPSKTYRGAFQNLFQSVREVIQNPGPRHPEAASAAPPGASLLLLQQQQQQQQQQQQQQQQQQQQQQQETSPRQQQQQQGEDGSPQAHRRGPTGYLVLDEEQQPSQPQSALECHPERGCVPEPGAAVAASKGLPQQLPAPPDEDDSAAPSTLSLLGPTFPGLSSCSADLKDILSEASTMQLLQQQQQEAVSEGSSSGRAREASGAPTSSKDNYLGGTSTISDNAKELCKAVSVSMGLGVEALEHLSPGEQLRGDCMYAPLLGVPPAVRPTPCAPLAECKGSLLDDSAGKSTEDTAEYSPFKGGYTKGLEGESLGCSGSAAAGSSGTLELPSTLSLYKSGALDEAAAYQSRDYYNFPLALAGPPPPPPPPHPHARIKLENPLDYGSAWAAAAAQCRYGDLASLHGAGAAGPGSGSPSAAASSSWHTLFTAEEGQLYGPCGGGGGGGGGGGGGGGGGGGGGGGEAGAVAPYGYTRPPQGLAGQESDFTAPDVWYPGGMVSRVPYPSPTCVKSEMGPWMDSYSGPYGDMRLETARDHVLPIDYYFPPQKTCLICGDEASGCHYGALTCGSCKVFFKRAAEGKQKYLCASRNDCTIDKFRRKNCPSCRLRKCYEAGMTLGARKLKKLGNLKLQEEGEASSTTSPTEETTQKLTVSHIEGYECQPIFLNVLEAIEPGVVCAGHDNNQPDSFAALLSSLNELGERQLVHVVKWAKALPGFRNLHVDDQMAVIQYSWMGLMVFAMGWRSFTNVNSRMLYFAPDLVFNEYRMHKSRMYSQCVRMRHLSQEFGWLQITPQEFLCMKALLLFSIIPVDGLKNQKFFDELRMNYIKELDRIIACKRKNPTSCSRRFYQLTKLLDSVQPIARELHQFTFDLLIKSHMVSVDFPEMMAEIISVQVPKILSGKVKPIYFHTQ
In short: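 AR-UAS-bla HEK293 cells, plated 4 h before dosing, were treated with compound for 16 h at 37C. beta-Lactamase reporter read after 2 h with LiveBLAzer B/G FRET substrate at room temperature.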

[17] = target: Androgen receptor (Homo sapiens) (UniProt P10275); test: qHTS assay to identify small molecule agonists of the androgen receptor (AR) signaling pathway using the MDA cell line (AID 743040; also: nearly all actives have a fitted effect of over 20% in size)
In short: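 Luminescence from ONE-Glo, read after 30 min at room temperature, reflects MMTV-driven luciferase in MDA-kb2 cells (AR- and GR-responsive). Treatment lasted 16 h at 37C, 0% CO2.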

[18] = target: Androgen receptor (Homo sapiens) (UniProt P10275); test: qHTS assay to identify small molecule antagonists of the androgen receptor (AR) signaling pathway using the MDA cell line (AID 743042; also: nearly all actives have a fitted effect of over 55% in size)
In short: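 MDA-kb2 cells (human breast carcinoma, stably carrying an MMTV-luciferase reporter responsive to AR and GR) were plated at 3,000 cells/well and preincubated 5 hr at 37C, then given compound plus R1881 agonist for 16 h. ONE-Glo luminescence was read.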

[19] = target: Androgen receptor (Homo sapiens) (UniProt P10275); test: qHTS assay to identify small molecule antagonists of the androgen receptor (AR) signaling pathway (AID 743035; active = well fitted inhibition curve with a large enough effect in the signal ratio in the repeat runs, not every such curve was filed as active; the % refers to the signal ratio)
In short: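 Cell line: GeneBLAzer AR-UAS-bla GripTite (HEK293). Stimulus: R1881 added after compound. Exposure: 16 h, 37C, 5% CO2. Readout: LiveBLAzer B/G FRET fluorescence after 2 h at room temperature.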
% is scaled to controls: 0 for no effect and ±100 for the full control effect.

Nc1cnn(-c2ccccc2)c(=O)c1Cl
inactive: Potency [1] | Potency [2] | Potency [3] | Potency [4] | Potency [5] | Potency [6] | Potency [7] | Potency [8] | Potency [9] | outcome [10] | Potency [11] | activation ([12]; at 70.3 µM (top of the series)) 6.72% | Potency [13] | Potency [14] | Potency (Aromatase (Homo sapiens))

C1CCC(C2CCCCC2)CC1
active: Potency [15] 54.5 µM | Potency [3] 54.5 µM
inactive: Potency [1] | Potency [4] | Potency [6] | Potency [7] | Potency [8] | Potency [9] | outcome [10] | Potency [11] | activation ([12]; at 70.3 µM (top of the series)) -17.5% | Potency [13] | Potency [14] | Potency (Aromatase (Homo sapiens))

CCC(C)n1c(=O)[nH]c(C)c(Br)c1=O (stereo not given)
inactive: Potency [1] | Potency [2] | Potency [3] | Potency [4] | Potency [5] | Potency [6] | Potency [8] | Potency [9] | outcome [10] | Potency [11] | activation ([12]; at 70.3 µM (top of the series)) 1.5% | Potency [13] | Potency [14] | Potency (Aromatase (Homo sapiens))

COc1ccc2c(c1OC)CN1CCc3cc4c(cc3C1C2)OCO4 (stereo not given)
inactive: Potency [1] | Potency [4] | outcome [16] | Potency [17] | Potency [5] | outcome [18] | Potency [6] | Potency [8] | outcome [10] | Potency [11] | activation ([12]; at 32.5 µM (top of the series)) -4.85% | Potency [13] | Potency [14] | Potency (Aromatase (Homo sapiens))
active: Potency [2] 11.4 µM

N#CCNCC#N
inactive: Potency [1] | Potency [15] | Potency [3] | Potency [5] | Potency [6] | Potency [7] | Potency [9] | outcome [10] | Potency [11] | activation ([12]; at 70.3 µM (top of the series)) -9.97% | Potency [13] | Potency (Aromatase (Homo sapiens))

CCOP(=O)(OCC)OP(=O)(OCC)OCC
inactive: Potency [1] | Potency [2] | Potency [4] | Potency [19] | outcome [16] | Potency [17] | Potency [5] | outcome [18] | Potency [6] | Potency [7] | Potency [8] | outcome [10] | Potency [14] | Potency (Aromatase (Homo sapiens))

Cc1cc(C)nc(Nc2ccccc2)n1
inactive: Potency [1] | Potency [2] | Potency [4] | Potency [5] | Potency [7] | Potency [8] | Potency [9] | outcome [10] | Potency [11] | Potency [14] | Potency (Aromatase (Homo sapiens))

CCOc1nc(C(Cl)(Cl)Cl)ns1
inactive: Potency [1] | Potency [15] | Potency [3] | Potency [4] | Potency [5] | Potency [6] | Potency [7] | Potency [8] | Potency [9] | outcome [10] | Potency [11] | activation ([12]; at 70.3 µM (top of the series)) 4.23% | Potency [13] | Potency [14] | Potency (Aromatase (Homo sapiens))

CC(C1CC1)C(O)(Cn1cncn1)c1ccc(Cl)cc1 (stereo not given)
active: Potency [2] 48.3 µM | Potency (Aromatase (Homo sapiens)) 24.2 µM
inactive: Potency [1] | Potency [4] | Potency [5] | Potency [6] | Potency [8] | outcome [10] | Potency [14]

Cc1cc(C)c(C(=O)P(=O)(C(=O)c2c(C)cc(C)cc2C)c2ccccc2)c(C)c1
inactive: Potency [1] | Potency [2] | Potency [3] | Potency [4] | Potency [5] | Potency [6] | Potency [7] | Potency [8] | activation ([12]; at 70.3 µM (top of the series)) 37.1% | Potency [13] | Potency [14] | Potency (Aromatase (Homo sapiens))

COC(=O)c1c(C(F)F)nc(C(F)(F)F)c(C2=NCCS2)c1CC(C)C
active: Potency [15] 61.1 µM | Potency [3] 61.1 µM
inactive: Potency [1] | Potency [4] | Potency [19] | outcome [16] | Potency [17] | Potency [5] | outcome [18] | Potency [8] | Potency [9] | outcome [10] | Potency [11] | activation ([12]; at 70.3 µM (top of the series)) 0.436% | Potency [13] | Potency [14] | Potency (Aromatase (Homo sapiens))

O=C(N[C@H]1CN2CCC1CC2)c1cc2ccoc2cn1
inactive: Potency [1] | Potency [2] | Potency [19] | outcome [16] | Potency [17] | Potency [5] | outcome [18] | Potency [6] | Potency [7] | Potency [8] | Potency [9] | outcome [10] | Potency [11] | activation ([12]; at 70.3 µM (top of the series)) -3.48% | Potency [13] | Potency [14] | Potency (Aromatase (Homo sapiens))
